Reference: PubChem BioAssay (NCATS)
Inconclusive results are not listed. Active and inactive are the calls of the source. Calls come from the whole dose curve; as a rule, active = well fitted inhibition curve with a large enough effect; inconclusive = small, poorly fitted or top-dose-only effect; inactive = flat fitted curve, though single readings scatter.

Each compound was assayed on astro (assay: Drug repurposing screens with cells derived from glioblastoma tumor samples (AID 1345199; note: nearly all actives have a fitted effect of over 40% in size)). Settings: viability, ATP luminescence, 48 h; series mostly up to 45.9 µM; activity, negative = cell killing: at the top concentration.
Protocol: CD133+ cells were isolated from GBM patient biopsies and cultured as neurospheres. Neurospheres from four patients were used to screen the NCATS pharmaceutical collection (NPC) library of approved drugs and bioactive compounds. […] The neurospheres were incubated with drugs for 48 hours in 1536-well format, then assayed with an ATP content cell viability assay. […] These hits were cherry picked to confirm activity in the four original GBM lines screened plus three other slower growing GMB lines (unable to yield enough cells for a full primary screen). Variable activities of the confirmed primary hits in the different GBM patient lines were observed. The patient line 206 responded to the greatest number of compounds and line 923 responded to the least amount of active compounds.
% is set by controls: 0 for no effect and ±100 for the full control effect.

SMILES | activity, negative = cell killing
Cc1ccc(S(=O)(=O)NC(=O)NC2CCCCCCC2)cc1 | -6.67% (inactive)
C=CCNC(N)=S | -0.464% (inactive)
CN(C/C=C/C#CC(C)(C)C)Cc1cccc2ccccc12 | -13.7% (inactive)
CC[N+](CC)(CC(=O)Nc1c(C)cccc1C)Cc1ccccc1 | -15% (inactive)
CC(=O)NS(=O)(=O)c1ccc(N)cc1 | -6.24% (inactive)
Cc1onc(-c2ccccc2)c1-c1ccc(S(N)(=O)=O)cc1 | -17.4% (inactive)
COc1ccc(C(=O)NCc2ccc(OCCN(C)C)cc2)cc1OC | -13.5% (inactive)
NC(=O)N[C@@H](CCC(=O)O)C(=O)O | -11.3% (inactive)
O=C(O)c1cc(=O)c2ccccc2o1 | -16.2% (inactive)
CC1(C)S[C@@H]2[C@H](NC(=O)C(C(=O)O)c3ccccc3)C(=O)N2[C@H]1C(=O)O (stereo not given in full) | -11.8% (inactive)
CNCc1ccccc1 | 9.54% (inactive)
O=C(CCBr)N1CCN(C(=O)CCBr)CC1 | -15.2% (inactive)
CCCOC(=O)c1ccc(N)cc1 | -21.2% (inactive)
C[C@@H]1CCC[C@H](C)N1 | 5.77% [at 21.2 µM] (inactive)
CC1CC(OC(=O)c2ccccc2O)CC(C)(C)C1 (stereo not given) | -10.3% (inactive)
COC(=O)c1cccnc1 | -11.6% (inactive)
NS(=O)(=O)c1ccc(NC(=O)CCC(=O)O)cc1 | -19.9% (inactive)
COc1ccccc1OC(=O)Oc1ccccc1OC | -5.75% (inactive)
CC(N)CCCC(C)(C)O (stereo not given) | -14.2% (inactive)
C=CCOc1ccccc1OCC(O)CNC(C)C (stereo not given) | -12.8% [at 21.2 µM] (inactive)

SMILES | activity, negative = cell killing
CC(C)NC[C@@H](O)COc1ccc(CC(N)=O)cc1 | -2.73% (inactive)
C=CCN1C[C@H](C(=O)N(CCCN(C)C)C(=O)NCC)C[C@@H]2c3cccc4[nH]cc(c34)C[C@H]21 | -19.3% (inactive)
CC1(c2ccccc2)OC(C(=O)O)=CC1=O (stereo not given) | 1.12% (inactive)
CC(CN(C)C)C(C)(O)Cc1ccc(Cl)cc1 (stereo not given) | -10.6% (inactive)
CN1CCCN=C1COC(=O)C(O)(c1ccccc1)C1CCCCC1 (stereo not given) | -20.6% (inactive)
CCCCCCCCCCOc1cc2c(=O)c(C(=O)OCC)c[nH]c2cc1OCC | -9.57% (inactive)
CC(=O)N[C@H]1[C@H]([C@H](O)[C@H](O)CO)OC(C(=O)O)=C[C@@H]1N=C(N)N | -10.7% (inactive)
NS(=O)(=O)c1cc2c(cc1C(F)(F)F)NCNS2(=O)=O | -3.11% [at 21.2 µM] (inactive)
Cc1c(Cn2ccnc2)c2ccccc2n1CCC(=O)O | -12% (inactive)
Cc1ccc(S(=O)(=O)NC(=O)NC2CCCCC2)cc1 | -2.71% (inactive)
CCCCCCCCCCC(CO)CCCCCCCC (stereo not given) | -20.3% (inactive)
CC(C)=CCC[C@@](C)(O)[C@H]1CC=C(C)CC1 | -7.37% (inactive)
CN[C@@H]1[C@H](O)[C@H](NC)[C@H]2O[C@@]3(O)C(=O)C[C@@H](C)O[C@H]3O[C@@H]2[C@H]1O | -4.49% [at 21.2 µM] (inactive)
O=c1[nH]c(=O)n([C@H]2C[C@H](O)[C@@H](CO)O2)cc1I | -15.5% [at 21.2 µM] (inactive)
CCCC(O)C(CC)CO (stereo not given) | -8.99% (inactive)
C[C@]1(Cn2ccnn2)[C@H](C(=O)O)N2C(=O)C[C@H]2S1(=O)=O | -9.15% (inactive)
COc1ccc(-c2cc(=O)c3c(O)cc(O[C@@H]4O[C@H](CO[C@@H]5O[C@@H](C)[C@H](O)[C@@H](O)[C@H]5O)[C@@H](O)[C@H](O)[C@H]4O)cc3o2)cc1O | -9.22% (inactive)
CC(=O)Nc1cccc(O)c1 | -17.8% (inactive)
CC(=O)SC[C@@H](Cc1ccccc1)C(=O)NCC(=O)OCc1ccccc1 | -11.6% [at 21.2 µM] (inactive)
CC(=O)OCC(=O)[C@@]1(O)CC[C@H]2[C@@H]3CCC4=CC(=O)C=C[C@]4(C)[C@@]3(F)[C@@H](O)C[C@@]21C | 1.52% [at 21.2 µM] (inactive)
